# ± gives the standard deviation of the averaged measurements.
# System: Caenorhabditis elegans N2 infected with Nematocida parisii ERTm1
# Experiment: progeny production relative to DMSO uninfected control; higher = more progeny despite microsporidia infection (inhibition of infection with low host toxicity)
# Conditions: infection time 6 days; 40 µM
# Description: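 Bleach-synchronised C. elegans N2 L1 larvae (100 per well) were grown in 96-well plates in K-medium with 5x E. coli OP50 and 15,000 N. parisii spores/uL, plus Pandemic Response Box compound at 100 uM or 40 uM (1% DMSO), for 6 days at 21 C with shaking. Worms were stained with Rose Bengal, scanned on a flatbed scanner and counted with WorMachine. Progeny production is given as % of the DMSO uninfected control (triplicate wells), so higher values mean the compound restores progeny despite infection.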
row,SMILES,progeny production [%]
1,O=C(O)C(Cc1c[nH]c2ccccc12)N1C(=O)c2ccccc2C1=O (stereo not given),6.93 ± 1.2
2,O=C(Cc1ccccc1F)Nc1nc2ccccc2[nH]1,4.94 ± 2.8
3,CC(C)C(=O)N[C@H]1[C@H]([C@H](O)[C@H](O)CO)OC(C(=O)O)=C[C@@H]1N=[N+]=[N-],5.36 ± 3.2
4,O=c1cc(NCCCN[C@@H]2CCOc3c(Br)cc(Br)cc32)[nH]c2ccsc12,5.52 ± 2.9
5,O=S(=O)(Nc1cccc2cccnc12)c1ccccc1,5.03 ± 2.5
6,CCCC1(C2CC2)c2cc(Cl)ccc2NC(=O)N1C (stereo not given),2.32 ± 0.043
7,CCOc1ccc(/C=N/NC(=O)C2CC2c2ccc(C(C)(C)C)cc2)cc1OCC (stereo not given),5.73 ± 4.8
8,O=C1NC(=O)C(Br)=C1Br,12.2 ± 12
9,O=[N+]([O-])/C(Br)=C/c1ccc(Br)o1,5.77 ± 1.4
10,CC[C@H](NC(=O)[C@H](C)NC)C(=O)N1C[C@@H](O)C[C@H]1Cc1c(-c2[nH]c3cc(F)ccc3c2C[C@@H]2C[C@H](O)CN2C(=O)[C@H](CC)NC(=O)[C@H](C)NC)[nH]c2cc(F)ccc12,6.99 ± 3.1
11,Nc1nc(Nc2ccc3nc(-c4ccc(F)cc4)cc(N)c3c2)cc(-c2ccccc2)n1,3.92 ± 1.1
12,Nc1cc(-c2nc3ccccc3[nH]2)n[nH]c1=O,6.4 ± 6.5
13,COc1ccc(C2CNC(=O)C2)cc1OC1CCCC1 (stereo not given),4.65 ± 2.2
14,COc1ccc(NC(=O)c2cc3ccccn3n2)cc1,9 ± 5.7
15,c1ccc(Cn2c(-c3ccccn3)nc3ccccc32)cc1,3.12 ± 1.9
16,O=C(/C=C\n1cnc(-c2cc(C(F)(F)F)cc(C(F)(F)F)c2)n1)NNc1ccccn1,3.49 ± 1.1
17,COc1ccc(NC(=O)CC2Sc3ncnn3C2=O)cc1 (stereo not given),8.48 ± 3.4
18,CCc1cc(CCCOc2c(C)cc(-c3noc(C(F)(F)F)n3)cc2C)on1,5.28 ± 4
19,OB1OCc2c1ccc(Cl)c2F,4.06 ± 1
20,CCCCOC(=O)Nc1cc2nc(C3CCCCC3)[nH]c2cc1N(CC)CC,6.28 ± 3

# Same assay, conditions: infection time 6 days; 100 µM
row,SMILES,progeny production [%]
1,O=C(O)C(Cc1c[nH]c2ccccc12)N1C(=O)c2ccccc2C1=O (stereo not given),9.79 ± 1.2
2,O=C(Cc1ccccc1F)Nc1nc2ccccc2[nH]1,8.29 ± 4.9
3,CC(C)C(=O)N[C@H]1[C@H]([C@H](O)[C@H](O)CO)OC(C(=O)O)=C[C@@H]1N=[N+]=[N-],14.6 ± 5.9
4,O=c1cc(NCCCN[C@@H]2CCOc3c(Br)cc(Br)cc32)[nH]c2ccsc12,8.91 ± 4
5,O=S(=O)(Nc1cccc2cccnc12)c1ccccc1,12.9 ± 7.2
6,CCCC1(C2CC2)c2cc(Cl)ccc2NC(=O)N1C (stereo not given),11.3 ± 3.5
7,CCOc1ccc(/C=N/NC(=O)C2CC2c2ccc(C(C)(C)C)cc2)cc1OCC (stereo not given),12 ± 7.9
8,O=C1NC(=O)C(Br)=C1Br,30.7 ± 9.8
9,O=[N+]([O-])/C(Br)=C/c1ccc(Br)o1,26.4 ± 9.5
10,CC[C@H](NC(=O)[C@H](C)NC)C(=O)N1C[C@@H](O)C[C@H]1Cc1c(-c2[nH]c3cc(F)ccc3c2C[C@@H]2C[C@H](O)CN2C(=O)[C@H](CC)NC(=O)[C@H](C)NC)[nH]c2cc(F)ccc12,17.7 ± 7.7
11,Nc1nc(Nc2ccc3nc(-c4ccc(F)cc4)cc(N)c3c2)cc(-c2ccccc2)n1,7.7 ± 7.8
12,Nc1cc(-c2nc3ccccc3[nH]2)n[nH]c1=O,10.7 ± 4.7
13,COc1ccc(C2CNC(=O)C2)cc1OC1CCCC1 (stereo not given),11.2 ± 9.9
14,COc1ccc(NC(=O)c2cc3ccccn3n2)cc1,13.6 ± 6
15,c1ccc(Cn2c(-c3ccccn3)nc3ccccc32)cc1,4.55 ± 2.1
16,O=C(/C=C\n1cnc(-c2cc(C(F)(F)F)cc(C(F)(F)F)c2)n1)NNc1ccccn1,7.21 ± 3.6
17,COc1ccc(NC(=O)CC2Sc3ncnn3C2=O)cc1 (stereo not given),14.8 ± 8.1
18,CCc1cc(CCCOc2c(C)cc(-c3noc(C(F)(F)F)n3)cc2C)on1,12.5 ± 14
19,OB1OCc2c1ccc(Cl)c2F,18.5 ± 12
20,CCCCOC(=O)Nc1cc2nc(C3CCCCC3)[nH]c2cc1N(CC)CC,13.5 ± 8.2

# — the supplement of paper PMC10732440
